AI-2 QS modul – modulators of Vibrio harveyi AI-2 quorum sensing system | Vibrio harveyi JMH597 AI-2 luminescence/OD600 ratio, 9 h; hits give low values; strain lacks LuxN and CqsS sensors; 0 = neutral-control median | activity change, % at 7.5 µM | 300,000 compounds, 0.4% hits | AID 2094; in the data active = activity change below about -75%, passing the limit was not always enough;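 also: luminescence divided by OD600 gain over 9 h not by final OD600 alone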
SUMO Mot1 rescue – SUMOylation pathway inhibition by Mot1-301 growth rescue; S. cerevisiae Mot1-301 growth rescue, ATP luminescence, 38.5C; percent above DMSO median, 100 means doubled; growth rescue, % at 18.8 µM; 320,000 compounds, 1% hits; AID 2716;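 active = every valid replicate shows activation above 250% relative to neutral control wells; inactive = the rest, any valid replicate at or below 250%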;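 also: OY570 slx delta 5 strain wells were the positive control but not used for scaling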
AHR activator – activators of human aryl hydrocarbon receptor; AHR-responsive luciferase reporter cells, luminescence; activation, % at 5 µM; 320,000 compounds, 2.5% hits; in the data active = activation above about 47%;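 also: 0% = vehicle wells and 100% = reference agonist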
NTR1 agonist – agonists of human neurotensin receptor NTR1; AID 493036; 330,000 compounds, 0.17% hits; activation, % at 20 µM; P30989; NTR1-U2OS beta-arrestin-GFP spot imaging, agonist mode;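 active = activation at or above 40% of the spot to cytoplasm intensity ratio, with at least 20 cells analyzed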;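 also: 0% = DMSO without peptide and 100% = 100 nM NTR1 peptide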
NR3A LBD binder – modulates the human NR3A ligand-binding domain. Tm shift relative to glycine control, % at 25 µM. 340,000 compounds, 2.5% hits. AID 1259313. NR3A LBD differential scanning fluorimetry, Tm shift; 0% = protein alone, 100% = glycine-bound protein;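 active = melting temperature shift of at least 10% of the positive control shift, at one fixed dose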
Cardio protect – protects H9c2 cardiomyocytes from peroxide injury | protection from H2O2 cell death, % at 20 µM | AID 588492 | H2O2 injury protection, ATPLite, 2 h | 360,000 compounds, 0.63% hits;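 active = compounds giving at least 50% protection of heart cells from peroxide-induced death in the single-dose screen, raw or plate-pattern-corrected value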;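 also: 0% = DMSO wells with peroxide and 100% = DMSO wells without peroxide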
* marks the source's active call; other numbers are inactive results; x = no result shown. Sampled rows, rich in hits. Any-hit rate of the full collection: about 6.2%.

SMILES | AI-2 QS modul | SUMO Mot1 rescue | AHR activator | NTR1 agonist | NR3A LBD binder | Cardio protect
CC(C)(C)c1ccc(C(=O)O[C@H]2[C@H](Cc3ccccc3)NS(=O)(=O)[C@H]3C[C@@H]4C=C[C@]23O4)cc1 | x | -2 | 0 | 3 | -3 | -10
CCCOc1ccc(CNC(=S)Nc2ccccc2)cc1Cl | 15 | 191 | 76* | 6 | 18* | -17
Brc1ccc(-c2nn3c(-c4ccccn4)nnc3s2)o1 | 27 | 124 | -16 | 0 | -2 | 52*
CCN(CC)S(=O)(=O)c1ccc(N2CC(C(=O)NC3(C)CCS(=O)(=O)C3)CC2=O)cc1 (centres undefined) | x | 10 | 1 | -2 | -1 | -2
COc1ccc(NC(=S)Nc2ccc3snnc3c2)cc1 | -10 | 5 | 67* | 2 | 28* | 0
Nc1ccc(C(=O)N/N=C/c2cn(Cc3cccc(F)c3)c3ccccc23)cc1 | 44 | -8 | x | 4 | 18* | -4
COc1ccc(CN(Cc2ccc(C(=O)O)cc2)C(=S)Nc2cccc(C)c2)cc1OC | 15 | 6 | 2 | 1 | 12* | 5
CCC1(C)CC(C(CC(=O)O)c2ccc(C)cc2)CCO1 (centres undefined) | 11 | 241 | -7 | 2 | 11* | 4
Cc1ccc(N2C(=O)c3ccccc3NC2c2ccccc2O)cc1 (centres undefined) | -1 | -16 | 10 | 4 | 5 | -6
Cc1occc1C(=O)NCCCCNC(=O)c1ccoc1C | 9 | 6 | -1 | 1 | -1 | -2
COc1cc(CN(CC(C)C)S(=O)(=O)c2ccccc2Br)cc(OC)c1 | x | x | x | 4 | -4 | -16
Cc1cccc(NC(=S)N/N=C/c2cccc(O)c2)c1C | -9 | -12 | 10 | 4 | -3 | -2
CC1(C)CC(NC(=O)c2cccc(S(=O)(=O)N(Cc3ccccc3)c3ccccc3)c2)CC(C)(C)N1 | 6 | -15 | 4 | 6 | -1 | -18
CC(=O)Nc1ccc(S(=O)(=O)Nc2nc3ccccc3nc2Nc2ccc(O)c(C(=O)O)c2)cc1 | 35 | 102 | 2 | -1 | 8 | -2
CC(=O)c1cc(CN2CCC(C(=O)Nc3ccc(-n4nc(C)cc4C)cc3)CC2)cs1 | 17 | 0 | -2 | 0 | 2 | -1
Cc1cc(C)cc(N2C(=O)CC(c3ccccc3)CC2=O)c1 | x | -2 | 0 | -1 | 17* | -1
CC(O)CNc1nc(N)[nH]c(=O)c1N=Nc1ccccc1 (centres undefined) | x | x | x | x | 2 | 4
O=C(/C=C/c1ccccc1)NNC(=O)c1cccs1 | 7 | -3 | 12 | 0 | -1 | 2
CN[C@@H](C)C(=O)NC[C@H]1O[C@@H](n2cnc3c(N)ncnc32)[C@H](O)[C@@H]1O | x | x | x | 0 | -1 | -6
Cc1ccc(NCN2C(=O)C(=O)c3ccccc32)nc1 | 35 | 317 | 4 | 6 | 13* | 18
CCCNC(=O)c1ccc2c(=O)c(O)c(-c3ccc(C)cc3)[nH]c2c1 | 10 | -5 | 8 | -1 | -7 | 54*
O=C(C[n+]1cc(Br)cc2ccccc21)c1ccc(Cl)cc1 | 16 | -12 | 73* | 0 | -5 | -10
Cc1cc(NC(=O)CSc2nc3c([nH]c4ccccc43)c(=O)n2-c2cccc(C(F)(F)F)c2)no1 | 14 | x | x | x | -2 | 12
Fc1ccc(CNC(=S)Nc2cccc(C(F)(F)F)c2)cc1 | -14 | 6 | 5 | 4 | 7 | -21
COC(=O)c1ccc(NC(=O)Nc2ccc(OC)c(OC)c2)cc1 | 26 | -20 | 2 | -1 | 21* | -1
COc1cc2ccccc2cc1C(=O)NNC(=O)c1ccccc1O | 13 | 6 | 33 | 1 | x | 52*
O=[N+]([O-])c1ccccc1CSc1nc2ccccc2o1 | -4 | 5 | 48* | 5 | 0 | -6
N#C/C(=N\O)c1nc2ccccc2[nH]1 | 18 | 314 | 16 | 7 | 22* | -1
Cc1c(C(=O)NCCCN2CCOCC2)oc2ccc(S(=O)(=O)N3CCOCC3)cc12 | -1 | -10 | -2 | 1 | 0 | 20
COC(=O)c1sccc1NC(=O)/C=C/c1ccc(Cl)cc1 | 2 | -15 | 54* | 4 | 4 | -14
